ST2 inh: inhibitors of human ST2 (IL1RL1) binding to IL-33, primary screen, biochemical, AlphaLISA | Interleukin-1 receptor-like 1 (Homo sapiens), Q01638 | inhibition, % for hits at 17 µM | AlphaLISA ST2-Fc/biotin-IL-33 interaction, 1 h | AID 1259354, 2018 | 78,000 compounds, 2.3% hits; in the data active = inhibition above about 30%
Target sequence (Q01638 whole entry, looked up): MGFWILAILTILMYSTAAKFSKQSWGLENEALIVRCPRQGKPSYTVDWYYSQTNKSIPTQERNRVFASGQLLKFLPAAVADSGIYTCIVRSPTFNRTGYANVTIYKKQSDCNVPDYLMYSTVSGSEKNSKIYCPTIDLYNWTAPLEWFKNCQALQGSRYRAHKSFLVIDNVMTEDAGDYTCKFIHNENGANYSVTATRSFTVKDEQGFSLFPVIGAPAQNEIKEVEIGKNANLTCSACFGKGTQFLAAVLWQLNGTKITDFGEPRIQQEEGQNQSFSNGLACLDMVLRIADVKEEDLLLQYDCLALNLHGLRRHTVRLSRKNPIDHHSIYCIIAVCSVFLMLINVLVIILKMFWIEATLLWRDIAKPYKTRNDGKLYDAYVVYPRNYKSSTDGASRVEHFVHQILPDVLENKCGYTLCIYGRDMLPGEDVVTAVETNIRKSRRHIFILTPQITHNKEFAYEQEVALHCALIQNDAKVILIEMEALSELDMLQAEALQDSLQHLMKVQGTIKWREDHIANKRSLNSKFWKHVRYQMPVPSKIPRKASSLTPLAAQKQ
* hit, by the source's call; i = inactive; ! = repeats disagree. This excerpt belongs to a sample that is enriched for hits.

SMILES	ST2 inh
Cc1ccc2nc(-c3cc(N=Cc4ccc([N+](=O)[O-])cc4)ccc3O)[nH]c2c1	38.0%*
Cn1cc(CC(=O)NCc2ccco2)c2ccccc21	i
COc1ccc(OC)c(/C=C2\C(=O)Nc3ccc(Br)cc32)c1	35.0%*
COc1ccc2cc3cc(C(=O)N(C)c4ccc(Cl)cc4)oc3nc2c1	i
CC1=C[C@@H](CNC(=O)c2ccncc2)[C@H](C(C)C)C[C@H]1CC(=O)NCc1ccc(C#N)cc1	i
COc1ccc(OC)c(/C=C2\N=C(c3cccs3)OC2=O)c1	i
O=C(C1CCOC1)N(Cc1cccnc1)CC1CCN(C2CCCC2)CC1 (centres undefined)	i
COc1cccc(CC(C2CCN(C(=O)c3cc(C(C)C)on3)CC2)N(C)C(=O)c2ccn(C)n2)c1 (centres undefined)	i
COc1ncccc1C(=O)N1CC(c2ccncc2)C1	i
CC1=C(C(=O)OC2CCCCC2)C(c2ccccc2F)n2nnnc2N1 (centres undefined)	i
COc1ccnc(CN2CCC(=O)N(CC3CC3)C(C(C)C)C2)c1OC (centres undefined)	i
CC(C)c1ccc(C2C(C#N)=C(N)OC3=C2C(=O)CC(C)(C)C3)cc1 (centres undefined)	i
O=C(CCC1CCCN(C(=O)CC2=CCCCC2)C1)N1CCN(Cc2ccccc2)CC1 (centres undefined)	i
O=C(CCN1CCCO1)N1CCOC(CCCc2ccccc2)C1 (centres undefined)	i
Cc1ccc(C2=NN(C(=O)CCC(=O)O)C(c3ccc(Cl)cc3)C2)cc1 (centres undefined)	i
Cc1nc2ccccc2c2c1C(=O)N(c1ccc(F)cc1F)C2=O	i
COc1ccc2cc3cc(C(=O)Nc4cccc(SC)c4)oc3nc2c1	34.0%*!
CC12CCC3c4ccc(O)c(Br)c4CCC3C1CCC2O (centres undefined)	i
O=C(O)c1ccc(NC(=O)C2CCCCC2)c(NC(=O)C2CCCCC2)c1	i
OCCC1CN(Cc2cc3ccccc3o2)CCN1CCc1ccccc1 (centres undefined)	i
O=C(CN1CCN(Cc2ccccc2)C1=O)NCc1cccnc1	i
CCN1C(=O)[C@H]2[C@@H](c3csc(C(C)=O)c3)N[C@@](CC)(C(=O)OC)[C@H]2C1=O	i
CCOc1ccc2c(c1)sc(=NC(=O)c1cccc(N3C(=O)CCC3=O)c1)n2C	i
COc1ccc(Cc2nc3cc(C)c(C)cc3[nH]c2=O)cc1Br	31.0%*
N#Cc1cccc(NC(=O)N[C@H]2[C@H](O)[C@@H](N3CCCC3)[C@@H]3OC[C@H]2O3)c1	i
SMILES	ST2 inh
CCOC=NC1=C(C#N)C(c2ccccc2)C2=C(CC(C)(C)CC2=O)O1 (centres undefined)	59.0%*
O=C1C(=Cc2cccn2-c2ccc(Br)cc2)C(=O)c2ccccc21	i
Cc1ccc(CNS(=O)(=O)c2cc(Br)cc3c2N(C(=O)C2CC2)CC3)cc1	i
COc1ccc(N(CC(=O)Nc2cccc(C)c2)S(=O)(=O)c2ccc(C)c([N+](=O)[O-])c2)cc1	i
CN1CCCN(Cc2cccc(Cl)c2)CC1	i
CN1CCN([C@@H]2[C@H](O)[C@H](CO)O[C@@H]2CNC(=O)c2cccc(F)c2)CC1	32.0%*
O=C(Nc1ccc(N2CCCC2)cc1)c1cc(Br)ccc1Cl	34.0%*
O=C(c1cccc(F)c1)N(c1ccc(Br)cc1)C1C=CS(=O)(=O)C1 (centres undefined)	i
CN(C)c1ccc(/C=C(\C#N)c2nc(-c3ccc(Br)cc3)cs2)cc1	53.0%*
CCOc1c(Nc2ccc(C)c(C)c2)c(=O)c1=O	i
CC(C)(C)CC(=O)Nc1ccc([N+](=O)[O-])cc1	i
O=C(c1ccc2nc3ccccc3c(=O)n2c1)N1CCCCC1	i
COc1cc(N/C=C(/C#N)c2nc(-c3ccc(F)cc3)cs2)c(OC)cc1Cl	i
CCc1cnc(-c2cc3ccccc3o2)nc1	i
Cc1ccc(C(=O)C(C)Sc2nc3ccccc3o2)cc1 (centres undefined)	i
Cc1cc2c(C)nc(N3CCC(NC(CCn4ccnc4C)c4ccccc4)CC3)nc2cc1F (centres undefined)	i
CC1CC(=O)C2=C(CCC3(O)C2C(=O)c2cccc(O)c2C3O)C1 (centres undefined)	31.0%*
CCOc1ccc(NC(=O)Cc2ccc(F)cc2)cc1	i
CN(Cc1ccccc1)Cc1cn([C@H]2CO[C@H]3[C@@H]2OC[C@@H]3NCc2ccc(-c3ccccc3)cc2)nn1	i
O=C(NCc1ccco1)c1ccccc1C(=O)c1ccccc1	i
CC(=O)N1CCC(N2C[C@H](O)C[C@H]2c2nc(-c3ccc(C(F)(F)F)cc3)no2)CC1	i
Cc1cc(C)c([N+](=O)[O-])cc1-c1ccc(C=C2C(=O)NC(=O)NC2=O)o1	36.0%*
CN1CCC(N2CCCC(NC(=O)c3ccccc3N3CCCC3)C2)CC1 (centres undefined)	i
O=C(O)C1CC2(CCNCC2)CN1C(=O)CCCc1cn[nH]c1 (centres undefined)	i
Cc1ccc(-c2nc3ccccn3c2Nc2ccc3c(c2)OCCO3)o1	35.0%*
SMILES	ST2 inh
COc1ccc(-c2cc(-c3ccccc3)nc(Br)c2C#N)cc1	i
CC1(C)CC(=O)C2=C(C1)NC1=C(C(=O)CC(C)(C)C1)C2c1ccccc1	i
CCSc1nc2c(c(=O)n1-c1ccccc1OC)SCC2	i
O=C(Nc1ccc2oc(-c3ccncc3)nc2c1)c1ccc(-c2ccccc2)o1	41.0%*
COc1ccc(Nc2c(-c3ccccn3)nc3ccc(Br)cn23)cc1	i
COc1ccc2nc(SCCc3ccccc3)nc(C)c2c1	i
c1ccc(-c2nnc(-c3cccnc3)o2)cc1	i
COc1nnc(C)c2ccccc12	i
CN(C)c1ncccc1CNC(=O)Cc1ccc(O)c(F)c1	i
CCN(CC)c1ccn(-c2nc(-c3ccccc3)oc2-c2ccccc2)c(=O)n1	i
COc1cc(OC)cc(-n2c(=O)c3sccc3n(Cc3ccccc3F)c2=O)c1	i
O=S(=O)(NCCOC12CC3CC(CC(C3)C1)C2)c1cc(Cl)ccc1Cl	i
CCOC(=O)C1(Cc2ccc(F)cc2F)CCCN(C(=O)C2=CC(=O)CC(C)(C)O2)C1 (centres undefined)	i
CN1CC2(CCN(C(=O)c3ccc[nH]3)C2)OC1=O (centres undefined)	i
COc1cccc(-c2cc(N3CCN(S(=O)(=O)c4cccc(Cl)c4)CC3)ncn2)c1	i
Cc1ccc(-n2nc3c(c2NC(=O)c2ccccc2C)CSC3)c(C)c1	i
CCN(CC)c1ccc(NC(=O)Cc2ccccc2)cc1	36.0%*
Cc1[nH]nc(NN)c1Cl	55.0%*
Cc1ccccc1Cn1cc(SCC(=O)Nc2nccs2)c2ccccc21	i
O=C(c1ccccn1)C1CCCN(Cc2nc(COc3ccccc3)no2)C1 (centres undefined)	i
CCC(=O)N1CCc2cc(Br)cc(S(=O)(=O)NCc3ccc(F)cc3)c21	i
N#Cc1ccc(Oc2ccc(C(=O)O)cc2)cc1	i
Fc1cc(Br)ccc1-n1ncnc1-c1ccc2c(c1)OCO2	i
O=C(c1cc(C(F)(F)F)[nH]n1)N1CC(=O)N(C2CCCCC2)CC(OCc2cccnc2)C1 (centres undefined)	i
